# Assay outcomes deposited in PubChem by National Center for Advancing Translational Sciences (NCATS).
# Most compounds without a hit are left out; they make up all but 6.6% or so of the library.
# KB-3-1 tox = kills parental KB-3-1 adenocarcinoma cells. AID 1347075. 1.4% of 400,000 active. KB-3-1 viability, CellTiter-Glo ATP luminescence, 72 h. Potency, µM (highest dose often 46.1 µM), usual class: cytotoxic; also: % is scaled to controls: 0 for no effect and ±100 for the full control effect; nearly all actives have a fitted effect of over 60% in size
#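 Multi-concentration cytotoxicity screen in KB-3-1 cells grown in DMEM lacking phenol red with 10% FBS. After 72 h at 37 °C with compound, ATP-dependent luminescence was recorded.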
# SW480 rerep = DNA re-replication induction in SW480 cells; Potency, µM (top dose mostly 46.1 µM), for the others: top-dose re-replication activation, hits mostly activators; SW480 DNA re-replication, Hoechst DNA content imaging, 48 h; 1.8% of 340,000 active; AID 624297; also: % of control where 0% means no effect; nearly all actives have a fitted effect of over 55% in size
#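 Treated cells incubate 48 hr (37 C, 5% CO2), are stained 40 min with Hoechst, and nuclear fluorescence is enumerated; a rise in nuclei with high DNA signal marks re-replication.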
# MCF10A rerep = induces DNA re-replication in MCF 10a normal breast cells. MCF 10A DNA re-replication, Hoechst nuclear intensity, 48 h. 2.9% of 350,000 active. Potency, µM (titrated, usually from 46.1 µM), without a hit: top-dose activity, positive = re-replication, usual class: activators. AID 624296; also: % of control where 0% means no effect; nearly all actives have a fitted effect of over 50% in size
# KB-V1 MDR tox = kills drug-selected multidrug resistant KB-V1 cells; KB-V1 MDR cells viability, CellTiter-Glo, 72 h; Potency, µM (series often up to 46.1 µM), hits mostly cytotoxic; 3.4% of 400,000 active; AID 1347076; also: % is scaled to controls: 0 for no effect and ±100 for the full control effect; nearly all actives have a fitted effect of over 60% in size
#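 Following 72 h at 37 degrees C with compound, KB-V1 cell viability was read by CellTiter-Glo luminescence, medium being phenol-red-free DMEM plus 10% FBS; concentration-response parameters came from normalized, curve-fitted qHTS data.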
# RGS4 inhibitor = inhibitors of human regulator of G protein signaling 4; P49798; Transcreener GDP fluorescence polarization, RGS4-accelerated GTP hydrolysis; Potency, µM (top dose mostly 114 µM), inactives show top-dose activity change, negative = inhibition, actives largely listed as inhibitors; 0.039% of 390,000 active; also: % is scaled to controls: 0 for no effect and ±100 for the full control effect; nearly all actives have a fitted effect of over 75% in size
#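 MLSMR compounds (23 nl, pin-transferred) preincubated 10 min at room temperature with a 500nM (2x) first reagent, then RGS4 at 900nM (2x) plus Transcreener GDP mix added; fluorescence polarization (620/688 nm) read before and after 90 min at 30 °C.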
# TSG101-PTAP inh = blocks PTAP/TSG101 interaction to inhibit HIV-1 budding | 340,000 tested, under 10 active | Q99816 | Fluorescence polarization, FITC-PTAP peptide / Tsg101 binding | Potency, µM (top dose mostly 115 µM), without a hit: at the top dose activity change, negative = inhibition, usual class: inhibitors; active = well fitted inhibition curve with a large enough effect in the main read-out, with a control signal flat, not every such curve was filed as active; inconclusive = small, poorly fitted or top-dose-only effect, or effect the other way, or a change in a side signal; inactive = no such curve, though single readings can be large or run the other way; also: % of control where 0% means no effect
# Target sequence (Q99816 whole entry, looked up): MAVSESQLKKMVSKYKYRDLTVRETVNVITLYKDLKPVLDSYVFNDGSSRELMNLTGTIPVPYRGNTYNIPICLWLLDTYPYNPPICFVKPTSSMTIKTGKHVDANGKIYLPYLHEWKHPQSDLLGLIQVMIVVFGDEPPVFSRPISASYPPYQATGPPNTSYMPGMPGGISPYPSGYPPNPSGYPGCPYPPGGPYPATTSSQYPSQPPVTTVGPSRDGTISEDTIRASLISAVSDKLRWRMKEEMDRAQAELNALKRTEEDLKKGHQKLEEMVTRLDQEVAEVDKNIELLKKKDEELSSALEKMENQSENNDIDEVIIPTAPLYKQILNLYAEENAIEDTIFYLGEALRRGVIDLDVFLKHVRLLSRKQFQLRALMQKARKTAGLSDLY
#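 Tsg101 binding domain (10 uM final) was mixed with compound and a FITC-labeled PTAP peptide (50 nM final) in HEPES pH 7.5 buffer with NaCl, Tween 20, EDTA and TCEP; fluorescence polarization was read after 20 min at r.t.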
# Active calls of the source: *; i = inactive; u = inconclusive; x = no result shown; ! = a repeat was not active. Unless noted, calls follow the shape of the dose curve; as a rule, active = well fitted curve in the direction sought with a large enough effect; inconclusive = small, poorly fitted or top-dose-only effect, or another doubt; inactive = no such curve, though single readings can be large; an effect the other way counts as inactive or inconclusive. Potency is read from the fitted curve at half-maximal effect.
SMILES,KB-3-1 tox,SW480 rerep,MCF10A rerep,KB-V1 MDR tox,RGS4 inhibitor,TSG101-PTAP inh
O=C(CC12CC3CC(CC(C3)C1)C2)N1CCCOC1,i,-16.1%,-0.6%,i,-15.8%,-2.2%
N[C@@H](Cc1cc(I)c(Oc2ccc(O)c(I)c2)c(I)c1)C(=O)O,u,-7.5%,20.6µM*!,i,-43.1%,-2.4%
O=C(CSc1ccc(S(=O)(=O)N2CCCC2)cn1)Nc1ccc([N+](=O)[O-])cc1C(F)(F)F,u,4.1%,18.1%,5.17µM*,-4.4%,-3.5%
Cc1ccc(C(=O)c2cn(Cc3cccc(C)c3)c3nc(C)ccc3c2=O)cc1,i,x,x,i,-5.2%,x
CN1C2CCC1/C(=C\c1ccccc1F)C(=O)/C2=C/c1ccccc1F,u,11.9%,u,13µM*,-26.4%,-2.4%
C/C=C/COC(=O)c1[nH]c2c(c1C)C(=O)CC(c1ccco1)C2 (centres undefined),i,u,u,i,-39.4%,0.1%
Cc1sc2ncn(CC(=O)N3CCN(c4ccccc4)CC3)c(=O)c2c1S(=O)(=O)N1CCC(C)CC1,i,x,x,i,0.0%,x
C[C@@H]1CCC(=O)N(CC[C@H](N=[N+]=[N-])c2ccccc2)CC1,i,-18.7%,0.1%,u,7.2%,-2.5%
O=C(CSCn1nnc2c(=O)[nH]c(Cc3ccc(F)cc3)nc21)Nc1cccc(C(F)(F)F)c1,i,x,x,i,-15.8%,x
CCn1ncc(Br)c1C(=O)Nc1cc([N+](=O)[O-])ccc1C,u,-78.2%,-6.7%,16.4µM*,-12.7%,-3.7%
Cc1ccc(-c2noc(CCCC(=O)N3CCOCC3)n2)cc1,i,1.0%,8.7%,i,-8.7%,0.4%
CCCCCCc1cc2cc(-c3nnc(-c4cccc(Cl)c4)o3)c(=O)oc2cc1O,x,x,x,x,-10.6%,x
COc1ccccc1/C=C/C=N\N1CCN(Cc2ccccc2Cl)CC1,i,5.2%,u,16.4µM*,u,0.0%
CCOC(=O)/C(=C/c1c(C)n(C)c2ccc([N+](=O)[O-])cc12)C(C)=O,23.1µM*,u,14.6µM*,u,-38.1%,-1.9%
Oc1cccc2ccc(/C=C/c3cccs3)nc12,u,11.2µM*,u,i,6.6%,0.0%
CCCC(C(=O)NC(C)(C)C)N(Cc1ccccc1Cl)C(=O)c1snc(C(N)=O)c1N (centres undefined),i,u,13µM*,u,-13.5%,-7.5%
CCCn1c(=O)c2c(nc3n2CCN3Cc2ccco2)n(C)c1=O,i,-1.1%,2.5%,i,21.8%,-4.0%
Nc1ccncc1N,20.6µM*,u,u,u,2.4%,-3.1%
O=C(COc1ccc(/C=N/NC(=O)C(=O)N2CCCCCC2)cc1)Nc1ccccc1Cl,i,1.7%,u,18.4µM*,12.5%,0.0%
O=c1[nH]c2cc3c(cc2cc1C(c1nnnn1C1CCCC1)N1CCSCC1)OCCO3 (centres undefined),u,2.2%,8.1%,10.3µM*,-30.5%,0.0%
O=S(=O)(CS(=O)(=O)c1ccccc1)c1ccccc1,u,-9.7%,-14.2%,i,4.1%,-0.8%
CCc1ccc(N2C(=O)CSC23C(=O)N(Cc2ccc(C)cc2)c2ccccc23)cc1 (centres undefined),u,x,x,11.6µM*,16.8%,x
CCOC(=O)c1nn(-c2ccc(OCC)cc2)c2nc(CC(C)C)c(C#N)c(=O)n12,i,4.5%,-0.6%,u,29.5%,-0.8%
COC(=O)NNS(=O)(=O)c1ccc(C)cc1,i,25.9µM*,-0.3%,i,-21.7%,1.6%
CCCCCCNC(=O)c1c(O)c2cccc3c2n(c1=O)CCC3,i,-6.0%,15.0%,i,29.5%,3.7%
CCc1cccc(C)c1NC(=O)CCn1c(=O)c2cccn2c2ccccc21,x,x,x,x,-2.6%,x
Cc1cc(C)c2c(N)c(C(=O)N/N=C/c3cccs3)sc2n1,u,u,18.4µM*,i,-17.0%,10.0%
